Assay results published in PubChem BioAssay AID720513 (Broad Institute, 2013).
The whole screen tested about 2,100 compounds, of which about 480 (23%) were called active. Roughly 5% stayed inconclusive and do not appear here.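 The calls were made as follows: active = fitted curve reaches 40% activation at or below the top valid concentration, in every replicate test; inconclusive = replicate tests disagree on the call; inactive = the rest, including activity in the opposite direction.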 Only a sample is shown. Potency and affinity values are given separately.

assay: PGC1a acetylation increase, cellular AlphaLISA – cell-based, cherry-picked samples, set 6, dose response (AID 720513); conditions: U2OS PGC1a acetylation AlphaLISA, overnight, 0 = neutral, -100 = inhibitor control; series mostly up to 19.5 µM; activation (acetylation increase): at the top concentration;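 also: cells made to overexpress flag tagged PGC1a plus GCN5 acetyltransferase by viral infection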

Activation (acetylation increase), inactive:
O=C(CC1CC1)N[C@@H]1CC[C@@H](CCNS(=O)(=O)c2ccc(Cl)cc2)O[C@@H]1CO 11.2%
O=C(NCc1ccco1)c1ccc(Cn2c(=O)c3ccccc3n(Cc3ccc(Cl)cc3)c2=O)cc1 -3.9%
Cc1cccn2c(=O)c3cc(C(=O)NCc4ccco4)c(=N)n(CCc4ccccc4)c3nc12 -4.71%
COc1cccc(C(=O)NCCS(=O)(=O)N2CCN(C(=O)c3ccco3)CC2)c1 3.59%
COc1ccc(CCNC(=O)c2ccc(Cl)cc2)cc1 16.4%
COc1ccc(S(=O)(=O)NCCC(=O)NCc2ccc(F)cc2)cc1 -14.2%
Cc1ccc(S(=O)(=O)N2CCCC(C(=O)NCCC3=CCCCC3)C2)cc1 (stereo not given) 14.2%
COc1ccc(CCNc2ccc(C(CC(N)=O)NC(=O)c3cc(C)cc(C)c3)cc2[N+](=O)[O-])cc1 (stereo not given) 7.93%
CN(C[C@H]1N[C@@H](CO)[C@@H]1c1ccc(C2=CCCC2)cc1)C(=O)c1cccc(F)c1 -91.5%
Cc1ccsc1C(=O)Nc1cc(Cl)ccc1-n1cncn1 28.1%
S=c1nc[nH]c2c1cnn2Cc1ccccc1 -63.3%
CCCC[C@@]1(C2CCCC2)Cc2cc(OCC(=O)O)c(Cl)c(Cl)c2C1=O -24%
COC(=O)c1nn(-c2ccccc2)ccc1=O -18.9%
CC(=O)N1/C(=C/c2ccc(N(C)C)cc2)C(=O)c2ccccc21 4.01% [at 10 µM]
CC1CCCCC1NC(=O)C1CCN(C(=O)NC2CCCCC2)CC1 (stereo not given) 27.7%
O=C1Nc2ccccc2N=C(c2ccccc2)C1N(Cc1ccc(F)cc1)C(=O)c1cccnc1 (stereo not given) -30.1%
COc1ccc(NC(=O)/C(Cl)=C(/Cl)S(=O)(=O)Cc2ccccc2)cn1 -135%
O=C(NCc1ccc2c(c1)OCO2)c1nc(S(=O)(=O)Cc2ccccc2)ncc1Cl -27.9%
N#CCSc1nnc(COc2ccc3ccccc3c2)o1 -9.11%
O=S(=O)(Nc1cccc(CCc2ccccn2)c1)c1ccc2ccccc2c1 5.91%
C=C[C@H]1CN2CCC1C[C@H]2[C@H](O)c1ccnc2ccc(OC)cc12 (stereo not given in full) -22.3%
CN1/C(=C\C(=O)c2oc3ccccc3c2N)C(C)(C)c2ccccc21 18.8%
COC(C[C@H]1O[C@@H]1[C@H](O)[C@H](C)OCc1ccccc1)OC -0.97%
COc1ccc2[nH]c(C(=O)O)c(NC(=O)c3ccccc3[N+](=O)[O-])c2c1 18.8% [at 10 µM]
Cc1nc(Nc2ccc(S(N)(=O)=O)cc2)sc1C(=O)Nc1ccccc1 -27.8%
C[C@@H]1CN([C@H](C)CO)C(=O)CCCn2cc(nn2)CO[C@@H]1CN(C)C(=O)NC1CCCC1 18.2%
CC(=O)Nc1nc(C)c(Oc2ccc(Cl)cc2)c(=O)[nH]1 19.3%
CSc1nc2nccc(/C=C\c3ccccc3)n2n1 12.5%
COC(=O)C(=Cc1ccc(OCc2ccc([N+](=O)[O-])cc2)c(OC)c1)C(=O)OC -2.54%
COc1ccc(C(=O)OCC(=O)NCc2ccc3c(c2)OCO3)cc1[N+](=O)[O-] 15.8%
O=C(CSc1nc(O)cc(=O)n1-c1ccccc1)N1CCCCC1 8.21%
CCCn1c(SC(C)C(=O)NCC2CCCO2)nc2cc(Cl)ccc2c1=O (stereo not given) 34.2%
C[C@@H]1CN([C@H](C)CO)S(=O)(=O)c2ccc(C3=CCCCC3)cc2O[C@H]1CN(C)Cc1ccccc1 -76.1% [at 21 µM]
Oc1ccc(C2CNCCc3c2cc(O)c(O)c3Cl)cc1 (stereo not given) 2.77%
COC(=O)C1CCN(Cc2nnc(-c3ccccc3)o2)CC1 -1.11%
Cc1nc2ccccc2c(=O)n1NC(=O)c1ccc(Cl)c([N+](=O)[O-])c1 -65%
Cc1ccc2nc(SCC(=O)Nc3ccc(F)cc3)nc(=O)n2c1 -4.69%
CC(C(=O)OCn1nnc2ccccc2c1=O)N1C(=O)c2ccccc2C1=O (stereo not given) 34.9%
O=C1C=CC2(C=C1)O[C@H](Cc1ccccc1)[C@@H](Cc1ccccc1)O2 -115%
CCOC(=O)C(CC)(CC)C(=O)/C=C/c1ccc(Br)cc1 -49%
CCOc1ccccc1CNC(=O)c1cc2oc3ccccc3c2n1C 37.7%
Cc1cccc(NC(=O)CNC(=O)Cn2ncc(Cl)c(Cl)c2=O)c1C -103%
CSCCC(NC(=O)c1ccc(Cl)cc1)C(=O)OCC(=O)Nc1cc(Cl)ccc1C (stereo not given) -30.2%
CCOC(=O)c1cn(-c2ccccc2)nc1-c1cccnc1 15.8%
COc1ccc2c([N+](=O)[O-])c(N3CCCC3)[nH]c2c1 22.3%
COCCCNC1CS(=O)(=O)CC1O (stereo not given) 20%
O=C(c1ccc2ccccc2c1)N1CCCC1 -0.375%
COc1ccc(N(C)S(=O)(=O)c2cccc(C(=O)Nc3ccc(-n4cnnn4)cc3)c2)cc1 36.9%
COc1ccc(CCNC(=O)COC(=O)c2ccco2)cc1OC -6.46%
COc1ccc(CCNC(=O)C(=O)NCC2CCCO2)cc1OC (stereo not given) 2.41%
CCC(C)NCCOCCOc1ccc(C)cc1OC (stereo not given) 19.7%
CCOC(=O)c1c(C)nc2sc3c(=O)n(-c4ccc(OC)cc4)cnc3c2c1-c1ccc(OC)cc1 28.6%
C[C@H]1CN([C@@H](C)CO)C(=O)c2cc(C#Cc3ccccc3)cnc2O[C@H]1CN(C)C(=O)c1ccccn1 -19.3%
CC1CN(C2CCN(C(=O)c3cccc(Cl)c3)CC2)CC(C)O1 (stereo not given) -9.81%
CCOC(=O)C1(CC2CCCCO2)CCN(C(=O)Nc2ccc(SC)cc2)CC1 (stereo not given) 12.1%
O=C1c2ccccc2C(=O)N1c1ccc(Cc2ccncc2)cc1 -10.4%
Cc1ccc(CCC(=O)Nc2ccc(Cl)cc2)o1 -15.7%
Cc1ccc(NC(=O)CC2=NC(=O)C(CC(=O)Nc3ccccc3F)S2)cc1 (stereo not given) 32.5%
O=C(O)C1CCCN1S(=O)(=O)c1ccc(Br)s1 (stereo not given) (tested in a mixture with another compound) 35.3%
COCCNC(=O)CCc1c(C)nc2c(c(C)nn2-c2ccc(C)c(C)c2)c1C 9.63%
C[C@H](CO)N1C[C@H](C)[C@@H](CN(C)Cc2cccnc2)Oc2cc(C3=CCCC3)ccc2S1(=O)=O -34.2%
Cc1cc(C)n(C(=O)c2ccc([N+](=O)[O-])cc2N)n1 -13%
COc1ccc(S(=O)(=O)Nc2ccccc2C)cc1C(=O)N1CCOCC1 8.1%
Cc1ccc(-c2cc(C(=O)N3CCOCC3)c3ccccc3n2)o1 15.8%
O=C(N=Nc1c(O)[nH]c2ccccc12)c1cc(-c2cccs2)[nH]n1 -2.84%
